Laboratory results: ChEMBL document CHEMBL1961873, “Compounds: GSK PKIS; Assays: Nanosyn kinase panel” (2012)

Columns and labels:
[1] = system: Tyrosine-protein kinase ABL1 (Homo sapiens), P00519 [T315I]; details: at 1 µM
[2] = system: Tyrosine-protein kinase ABL1 (Homo sapiens), P00519 [Y253F]; details: at 0.1 µM
[3] = system: Tyrosine-protein kinase ABL1 (Homo sapiens), P00519 [Y253F]; details: at 1 µM
[4] = molecular target: Tyrosine-protein kinase ABL1 (Homo sapiens) (UniProt P00519); details: at 0.1 µM
[5] = molecular target: Tyrosine-protein kinase ABL1 (Homo sapiens) (UniProt P00519); details: at 1 µM
[6] = molecular target: ALK tyrosine kinase receptor (Homo sapiens) (UniProt Q9UM73); details: at 0.1 µM
ALK tyrosine kinase receptor (Homo sapiens), sequence (Q9UM73 19-1620 limits assumed): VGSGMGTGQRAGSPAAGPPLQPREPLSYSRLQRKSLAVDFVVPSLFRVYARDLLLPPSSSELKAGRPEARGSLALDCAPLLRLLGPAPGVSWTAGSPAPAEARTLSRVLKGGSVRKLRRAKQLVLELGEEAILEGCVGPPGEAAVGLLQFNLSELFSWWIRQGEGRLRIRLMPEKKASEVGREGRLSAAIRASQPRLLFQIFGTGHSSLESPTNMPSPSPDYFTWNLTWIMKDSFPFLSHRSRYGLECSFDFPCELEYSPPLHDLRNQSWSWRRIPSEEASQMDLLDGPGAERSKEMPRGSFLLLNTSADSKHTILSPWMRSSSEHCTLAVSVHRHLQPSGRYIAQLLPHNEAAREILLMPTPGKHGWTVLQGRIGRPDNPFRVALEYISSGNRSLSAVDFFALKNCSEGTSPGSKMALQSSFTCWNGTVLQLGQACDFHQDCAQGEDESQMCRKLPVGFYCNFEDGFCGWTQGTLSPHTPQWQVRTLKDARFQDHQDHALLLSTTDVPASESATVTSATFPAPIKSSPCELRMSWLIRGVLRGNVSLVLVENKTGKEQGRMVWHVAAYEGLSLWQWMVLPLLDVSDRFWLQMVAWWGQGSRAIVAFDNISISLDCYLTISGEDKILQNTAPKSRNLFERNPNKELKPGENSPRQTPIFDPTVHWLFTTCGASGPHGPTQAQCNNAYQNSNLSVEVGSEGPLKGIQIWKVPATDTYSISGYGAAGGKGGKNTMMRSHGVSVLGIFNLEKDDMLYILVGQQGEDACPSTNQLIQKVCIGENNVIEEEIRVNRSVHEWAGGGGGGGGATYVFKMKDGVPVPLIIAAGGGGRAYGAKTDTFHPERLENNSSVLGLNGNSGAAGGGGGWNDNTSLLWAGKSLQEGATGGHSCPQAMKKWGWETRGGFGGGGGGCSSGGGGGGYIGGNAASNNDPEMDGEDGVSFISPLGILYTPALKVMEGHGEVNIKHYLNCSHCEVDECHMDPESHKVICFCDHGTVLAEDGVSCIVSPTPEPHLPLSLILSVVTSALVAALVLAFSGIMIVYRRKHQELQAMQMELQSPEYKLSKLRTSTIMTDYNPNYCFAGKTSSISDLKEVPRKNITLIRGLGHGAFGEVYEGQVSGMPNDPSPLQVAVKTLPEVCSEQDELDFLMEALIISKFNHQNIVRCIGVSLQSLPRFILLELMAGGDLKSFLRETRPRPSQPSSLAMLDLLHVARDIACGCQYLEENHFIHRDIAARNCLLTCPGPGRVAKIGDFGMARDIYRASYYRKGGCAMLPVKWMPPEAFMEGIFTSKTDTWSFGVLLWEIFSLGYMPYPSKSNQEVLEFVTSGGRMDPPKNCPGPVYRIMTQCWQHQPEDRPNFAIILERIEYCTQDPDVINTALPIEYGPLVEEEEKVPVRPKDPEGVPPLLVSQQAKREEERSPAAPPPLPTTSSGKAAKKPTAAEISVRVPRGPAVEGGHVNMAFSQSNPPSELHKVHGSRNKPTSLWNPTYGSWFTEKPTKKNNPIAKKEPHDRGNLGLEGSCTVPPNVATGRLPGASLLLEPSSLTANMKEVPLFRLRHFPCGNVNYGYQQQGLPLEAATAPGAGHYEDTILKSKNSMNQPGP

[7] = molecular target: ALK tyrosine kinase receptor (Homo sapiens) (UniProt Q9UM73); details: at 1 µM
[8] = molecular target: Tyrosine-protein kinase ABL2 (Homo sapiens) (UniProt P42684); details: at 0.1 µM
Tyrosine-protein kinase ABL2 (Homo sapiens), sequence (P42684 whole entry): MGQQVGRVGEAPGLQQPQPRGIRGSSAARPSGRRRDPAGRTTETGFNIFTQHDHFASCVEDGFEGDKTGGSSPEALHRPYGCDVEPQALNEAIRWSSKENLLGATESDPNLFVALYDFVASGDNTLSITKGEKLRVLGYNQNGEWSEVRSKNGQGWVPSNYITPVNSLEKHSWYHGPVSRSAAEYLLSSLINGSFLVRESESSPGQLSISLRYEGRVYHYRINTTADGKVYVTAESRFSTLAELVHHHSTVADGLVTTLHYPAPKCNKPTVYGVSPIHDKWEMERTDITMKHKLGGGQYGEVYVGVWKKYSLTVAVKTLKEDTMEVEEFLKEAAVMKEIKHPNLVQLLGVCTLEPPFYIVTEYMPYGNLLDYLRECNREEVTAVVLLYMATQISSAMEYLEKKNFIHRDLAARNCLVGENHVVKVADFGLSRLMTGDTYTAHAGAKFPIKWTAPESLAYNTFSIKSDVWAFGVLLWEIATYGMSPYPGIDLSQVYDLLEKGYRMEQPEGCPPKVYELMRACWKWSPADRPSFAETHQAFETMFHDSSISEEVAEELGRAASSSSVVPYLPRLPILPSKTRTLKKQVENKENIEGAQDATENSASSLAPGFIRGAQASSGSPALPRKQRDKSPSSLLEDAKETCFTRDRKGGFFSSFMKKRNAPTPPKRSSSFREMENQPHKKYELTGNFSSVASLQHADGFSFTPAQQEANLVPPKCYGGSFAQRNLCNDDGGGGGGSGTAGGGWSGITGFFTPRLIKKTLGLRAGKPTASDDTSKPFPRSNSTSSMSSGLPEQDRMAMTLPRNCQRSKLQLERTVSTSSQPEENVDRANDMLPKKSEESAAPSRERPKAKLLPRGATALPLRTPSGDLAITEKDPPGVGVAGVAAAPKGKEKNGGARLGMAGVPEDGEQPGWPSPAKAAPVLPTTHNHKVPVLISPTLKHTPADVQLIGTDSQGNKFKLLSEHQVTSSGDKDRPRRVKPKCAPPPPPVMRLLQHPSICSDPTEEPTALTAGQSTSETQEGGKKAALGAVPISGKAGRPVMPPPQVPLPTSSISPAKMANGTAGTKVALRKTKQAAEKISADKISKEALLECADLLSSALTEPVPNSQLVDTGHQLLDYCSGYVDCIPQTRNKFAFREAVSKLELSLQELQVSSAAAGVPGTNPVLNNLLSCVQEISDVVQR

[9] = molecular target: Tyrosine-protein kinase ABL2 (Homo sapiens) (UniProt P42684); details: at 1 µM
[10] = molecular target: Tyrosine-protein kinase receptor UFO (Homo sapiens) (UniProt P30530); details: at 0.1 µM
[11] = molecular target: Tyrosine-protein kinase receptor UFO (Homo sapiens) (UniProt P30530); details: at 1 µM
[12] = molecular target: Tyrosine-protein kinase Blk (Homo sapiens) (UniProt P51451); details: at 0.1 µM
Tyrosine-protein kinase Blk (Homo sapiens), sequence (P51451 2-505 limits assumed): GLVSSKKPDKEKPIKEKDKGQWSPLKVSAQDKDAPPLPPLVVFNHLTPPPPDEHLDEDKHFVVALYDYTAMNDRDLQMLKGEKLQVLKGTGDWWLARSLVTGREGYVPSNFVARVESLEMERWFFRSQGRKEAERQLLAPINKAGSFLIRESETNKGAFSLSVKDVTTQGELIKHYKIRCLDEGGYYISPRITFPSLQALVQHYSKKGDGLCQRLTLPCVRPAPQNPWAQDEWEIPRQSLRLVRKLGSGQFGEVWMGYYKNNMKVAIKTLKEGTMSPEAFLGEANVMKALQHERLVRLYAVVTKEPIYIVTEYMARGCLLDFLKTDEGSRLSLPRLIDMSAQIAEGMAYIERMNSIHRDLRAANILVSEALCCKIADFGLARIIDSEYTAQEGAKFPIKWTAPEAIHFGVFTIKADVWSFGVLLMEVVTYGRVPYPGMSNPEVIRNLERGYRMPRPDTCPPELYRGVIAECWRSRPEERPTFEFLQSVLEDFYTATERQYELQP

[13] = molecular target: Tyrosine-protein kinase Blk (Homo sapiens) (UniProt P51451); details: at 1 µM
[14] = molecular target: T1, Cytoplasmic tyrosine-protein kinase BMX (Homo sapiens) (UniProt P51813); details: at 0.1 µM
T1 sequence (whole entry): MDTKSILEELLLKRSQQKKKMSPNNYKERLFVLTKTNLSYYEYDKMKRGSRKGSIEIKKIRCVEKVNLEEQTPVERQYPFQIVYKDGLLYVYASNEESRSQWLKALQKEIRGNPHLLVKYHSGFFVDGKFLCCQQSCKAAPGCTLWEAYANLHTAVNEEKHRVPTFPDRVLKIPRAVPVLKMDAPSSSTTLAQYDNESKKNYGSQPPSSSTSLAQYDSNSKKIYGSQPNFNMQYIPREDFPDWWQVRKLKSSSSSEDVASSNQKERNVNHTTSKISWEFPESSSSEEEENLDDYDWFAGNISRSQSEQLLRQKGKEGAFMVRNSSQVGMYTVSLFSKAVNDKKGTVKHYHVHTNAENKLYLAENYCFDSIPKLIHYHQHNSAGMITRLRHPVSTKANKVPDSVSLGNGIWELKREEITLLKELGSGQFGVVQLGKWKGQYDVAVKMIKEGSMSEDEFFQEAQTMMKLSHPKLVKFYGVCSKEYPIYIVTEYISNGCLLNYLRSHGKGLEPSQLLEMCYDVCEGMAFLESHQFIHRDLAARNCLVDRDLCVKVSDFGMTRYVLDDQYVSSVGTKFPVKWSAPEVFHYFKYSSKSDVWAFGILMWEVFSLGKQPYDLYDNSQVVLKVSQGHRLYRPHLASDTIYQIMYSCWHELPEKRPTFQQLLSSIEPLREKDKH

[15] = molecular target: T1, Cytoplasmic tyrosine-protein kinase BMX (Homo sapiens); details: at 1 µM
[16] = molecular target: Protein-tyrosine kinase 6 (Homo sapiens) (UniProt Q13882); details: at 0.1 µM
Protein-tyrosine kinase 6 (Homo sapiens), sequence (Q13882 whole entry, looked up): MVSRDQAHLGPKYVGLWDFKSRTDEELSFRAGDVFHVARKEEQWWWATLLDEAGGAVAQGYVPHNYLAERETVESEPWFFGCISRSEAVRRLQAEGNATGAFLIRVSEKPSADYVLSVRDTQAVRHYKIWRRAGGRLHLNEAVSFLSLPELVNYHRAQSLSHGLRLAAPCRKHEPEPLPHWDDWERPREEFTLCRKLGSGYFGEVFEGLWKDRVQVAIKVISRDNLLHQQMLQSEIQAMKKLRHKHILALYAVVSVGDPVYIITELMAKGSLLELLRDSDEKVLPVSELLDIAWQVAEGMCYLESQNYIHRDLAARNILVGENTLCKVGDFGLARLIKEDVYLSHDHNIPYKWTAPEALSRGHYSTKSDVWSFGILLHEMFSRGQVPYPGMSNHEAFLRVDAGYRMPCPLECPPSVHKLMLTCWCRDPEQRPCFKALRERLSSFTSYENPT

[17] = molecular target: Protein-tyrosine kinase 6 (Homo sapiens) (UniProt Q13882); details: at 1 µM
[18] = molecular target: Tyrosine-protein kinase BTK (Homo sapiens) (UniProt Q06187); details: at 0.1 µM
Tyrosine-protein kinase BTK (Homo sapiens), sequence (Q06187 whole entry): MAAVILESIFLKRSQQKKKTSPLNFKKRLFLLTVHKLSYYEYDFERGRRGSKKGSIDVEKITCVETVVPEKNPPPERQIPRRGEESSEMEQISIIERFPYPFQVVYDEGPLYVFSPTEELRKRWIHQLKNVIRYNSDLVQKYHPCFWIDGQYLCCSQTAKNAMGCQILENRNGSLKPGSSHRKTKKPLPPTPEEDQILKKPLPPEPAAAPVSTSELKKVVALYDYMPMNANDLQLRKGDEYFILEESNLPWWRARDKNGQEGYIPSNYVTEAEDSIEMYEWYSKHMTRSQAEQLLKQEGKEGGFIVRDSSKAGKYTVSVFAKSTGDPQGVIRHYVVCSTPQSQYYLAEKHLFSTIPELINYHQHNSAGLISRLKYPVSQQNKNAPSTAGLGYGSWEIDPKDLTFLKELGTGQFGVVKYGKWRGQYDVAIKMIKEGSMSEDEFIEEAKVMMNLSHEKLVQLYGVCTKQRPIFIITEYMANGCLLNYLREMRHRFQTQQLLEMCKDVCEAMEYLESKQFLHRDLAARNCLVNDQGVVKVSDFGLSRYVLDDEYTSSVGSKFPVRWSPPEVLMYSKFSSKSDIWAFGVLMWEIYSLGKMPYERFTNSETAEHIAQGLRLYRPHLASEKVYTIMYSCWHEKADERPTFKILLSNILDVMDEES

[19] = molecular target: Tyrosine-protein kinase BTK (Homo sapiens) (UniProt Q06187); details: at 1 µM
[20] = molecular target: Tyrosine-protein kinase CSK (Homo sapiens) (UniProt P41240); details: at 0.1 µM;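 also: value given is the averaged percent inhibition of CSK kinase activity, from the GSK PKIS kinase inhibitor set screening panel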
Tyrosine-protein kinase CSK (Homo sapiens), sequence (P41240 2-450 limits assumed): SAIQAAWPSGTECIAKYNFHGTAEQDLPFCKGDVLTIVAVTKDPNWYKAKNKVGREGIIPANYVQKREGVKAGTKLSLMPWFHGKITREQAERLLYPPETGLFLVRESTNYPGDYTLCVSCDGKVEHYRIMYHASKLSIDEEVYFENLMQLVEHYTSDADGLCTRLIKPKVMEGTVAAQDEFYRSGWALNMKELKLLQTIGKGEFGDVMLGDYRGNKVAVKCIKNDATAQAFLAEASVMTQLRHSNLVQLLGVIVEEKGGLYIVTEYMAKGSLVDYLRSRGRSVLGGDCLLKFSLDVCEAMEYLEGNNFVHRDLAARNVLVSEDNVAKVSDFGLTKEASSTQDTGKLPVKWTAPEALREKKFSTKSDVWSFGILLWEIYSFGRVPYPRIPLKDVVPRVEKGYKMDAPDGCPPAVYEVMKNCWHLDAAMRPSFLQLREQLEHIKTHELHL

| SMILES | inhibition [1] [%] | inhibition [2] [%] | inhibition [3] [%] | inhibition [4] [%] | inhibition [5] [%] | inhibition [6] [%] | inhibition [7] [%] | inhibition [8] [%] | inhibition [9] [%] | inhibition [10] [%] | inhibition [11] [%] | inhibition [12] [%] | inhibition [13] [%] | inhibition [14] [%] | inhibition [15] [%] | inhibition [16] [%] | inhibition [17] [%] | inhibition [18] [%] | inhibition [19] [%] | inhibition [20] [%] |
| --- | --- | --- | --- | --- | --- | --- | --- | --- | --- | --- | --- | --- | --- | --- | --- | --- | --- | --- | --- | --- |
| CCN1CCC(CC(=O)Nc2n[nH]c3nc(-c4cccs4)c(Br)cc23)CC1 | 22.7 | -0.82 | 5.45 | 2.56 | 7.83 | -2.08 | -1.3 | -0.08 | 2.5 | 1.67 | 2.24 | -1.4 | 0.14 | -3.73 | -1.1 | -3.07 | 0.94 | -1.38 | 0.05 |  |
| CCc1cccc(NC(=O)Nc2ccc(Oc3ccc4nc(NC(=O)OC)[nH]c4c3)cc2)c1 | 51.3 | 18.3 | 26.6 | 7.41 | 23.8 | 1.34 | 3.68 | 14.8 | 44.8 | 9.63 | 25.5 | 2.34 | 0.6 | -1.67 | 1.67 | 1.3 | 1.76 | 1.67 | 1.57 | 4.01 |
| CC1=C(C(=O)Nc2ccc3[nH]ncc3c2)C(c2ccc3ccccc3c2)CC(=O)N1 (centres undefined) | 22.1 | 4 | 5.47 | 2.85 | 7.38 | 2.78 | 7.11 | 3.07 | 8.71 | -2.62 | -3.18 | 13.4 | 58.5 | -1.63 | 3.91 | 3.76 | 6.55 | 0.23 | 11.4 | 4.44 |
| CCn1c(-c2nonc2N)nc2c(N3CCCC3)nccc21 | 0.72 | -1.15 | 2.07 | -1.74 | 0.66 | -1.38 | -2.28 | 0.18 | 7.36 | 0.14 | 4.04 | -1.15 | -2.43 | -2.04 | -1.4 | -1.28 | -2.02 | 0.03 | -1.53 | -7.4 |
| O=C1NC(=O)C(c2ccc(Cl)cc2)=C1Nc1ccc(Cl)c(C(=O)O)c1 | 3 | 2.01 | 0.85 | -0.85 | 7.52 | -2.28 | -1.12 | -0.74 | 7.37 | 2.69 | 7.43 | -0.2 | -2.5 | -4.08 | -3.08 | 0.06 | -1.29 | -0.05 | 0.05 | -3.37 |
| Nc1nc(-c2ccc3c(c2)C(=Cc2cc(Br)c(O)c(Br)c2)C(=O)N3)cs1 | 1.95 | -2.03 | 7.8 | 0.56 | 12.7 | -1.31 | 1.3 | 0.45 | 9.86 | 0.81 | 2.96 | -4.1 | 5.56 | -0.96 | -0.09 | -1.42 | 0.1 | -1.45 | -0.23 | -4.69 |
| COc1cc2ncn(-c3cc(OCc4ccccc4C(F)(F)F)c(C(N)=O)s3)c2cc1OC | 14 | 5.48 | 19.4 | 2.17 | 17.9 | 0.14 | 5.04 | 2.15 | 13.2 | -8.08 | -1.95 | 1.67 | 17.8 | 4.67 | 8.1 | 3.25 | 5.16 | -3.7 | -1.82 | 3.11 |
| Nc1ncnc2occ(-c3ccc(NC(=O)Nc4cc(C(F)(F)F)cc(C(F)(F)F)c4)cc3)c12 | 83.3 | 9.88 | 42.3 | 3.94 | 43.5 | 2.49 | 10.8 | 6.22 | 48.9 | -0.91 | 22.1 | 2.66 | 36.5 | 4.42 | 49.9 | 1.52 | 2.35 | 2.44 | 9.01 | 3.53 |
| COc1ccccc1Nc1ncc(-c2ccccc2)o1 | 5.84 | 4.71 | 13.7 | 8.63 | 14.1 | 4.54 | 9.47 | 7.08 | 11.2 | -6.45 | -5.15 | 4.5 | 5.8 | 4.01 | 6.53 | 2.03 | 6.6 | 0.53 | 3.39 | 2.72 |
| CCn1c(-c2nonc2N)nc2cnc(Oc3cccc(NC(=O)c4ccc(OCCN5CCOCC5)cc4)c3)cc21 | 4.26 | 5.27 | 4.41 | 3.37 | 11.1 | 1.15 | 3.72 | 4.56 | 7.99 | -6.28 | -2.93 | 2.22 | 2.41 | 0.58 | 2.53 | 0.94 | 4.32 | -1.45 | -2.04 | 2.95 |
| CC(=O)Nc1cccc(C#Cc2cncnc2Nc2ccc(OCc3cccc(F)c3)c(Cl)c2)n1 | 2.23 | 2.32 | 1.84 | 1.24 | 4.88 | -2.16 | -2.6 | 0.55 | 3.74 | 7.46 | 1.38 | 1.94 | 1.82 | 1.43 | 0.97 | -2.54 | 1.12 | 0.29 | 0.86 | -1.09 |
| Fc1cccc(COc2ccc(Nc3ncnc4cc(-c5ccc[nH]5)sc34)cc2Cl)c1 | 5.41 | 3.92 | 8.02 | 0.53 | 10.7 | -2.31 | 2.96 | 3.02 | 9.41 | -2.49 | -0.12 | -2.62 | 0.69 | 2.13 | 1.82 | 1.55 | 6.36 | -5.43 | -4.27 | 2.68 |
| O=C1NC(=O)C(c2cccc(Cl)c2)=C1Nc1ccc(O)c(Cl)c1 | -0.11 | -0.8 | 2.65 | 2.51 | 7.89 | 0.73 | 4.45 | 2.29 | 8.28 | 0.38 | -0.83 | 0.13 | 5.96 | 4.05 | 1.46 | -2.09 | -2.04 | -0.33 | 1.57 | 0.82 |
